Source: the supplement of paper PMC8726507
Unmarked numbers belong to inactive results.

Each compound was assayed on Plasmodium falciparum NF54-HGL (transmission to Anopheles stephensi) (assay: percentage of barcode signal found in uninfected mosquitoes (transmission-blocking activity); higher = stronger blocking of transmission to mosquito, active = 80 or more). Conditions: 10 µM; gametocyte preincubation time 24 h; readout time post-feed 8 days.
Description: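 The mixture was fed to Anopheles stephensi in 96-well plates as blood meals tagged with DNA-barcoded Asaia bacteria. Eight days later, mosquitoes were classed infected or uninfected by luminescence (mean + 5 SD of unfed controls). Barcodes were quantified by Luminex MagPlex-TAG in the pooled uninfected and infected Asaia cultures, background-corrected, and the score is % of barcode signal in uninfected mosquitoes = 100*Iu/(Iu+Ii).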

SMILES	percentage of barcode signal found in uninfected mosquitoes
COc1cccc2c(C)nc(N=C(N)N)nc12	24.9%
COC(=O)c1c(NC(=O)c2cc3ccccc3oc2=O)sc2c1CCN(Cc1ccccc1)C2	49.1%
COc1cccn2c(C(=O)N3CCCCC3)c(C(F)(F)F)nc12	27.1%
CS(=O)(=O)c1cccc(-c2cnc3[nH]cc(-c4ccc(CCC(=O)O)cc4)c3c2)c1	29.9%
CS(=O)(=O)Cc1nc2ccccc2oc1=O	80.3% (active)
Nc1ncnc2c1c(Cc1cccc3ccccc13)nn2CC1CCNCC1	74.2%
CNC(=O)c1nn(C)c2c1C(C)(C)Cc1cnc(Nc3ccc(N4CCN(C)CC4)cc3)nc1-2	64%
CC(C)(C)OC(=O)N1CCC(Cn2nc(-c3cnc4ccccc4c3)c3c(N)ncnc32)CC1	24.4%
Nc1nc(N)c2c3c(sc2n1)CN(Cc1ccccc1)CC3	11.7%
CCC(=O)Nc1ccccc1C(=O)Nc1ccccn1	50%
O=C(NC1=NCCS1)c1sc2cc(F)ccc2c1Cl	5.7%
CNC(=O)c1cc(S(=O)(=O)N2CCN(c3ccccn3)CC2)cs1	37.8%
Cc1[nH]c2ccccc2c1C(c1cccs1)N1CCN(C)CC1 (stereo not drawn)	43.7%
CC1=NN(c2nc3ccccc3s2)C(=O)C1Cc1cccc2ccccc12 (stereo not drawn)	0.165%
CN(C)c1cc(NC(=O)Nc2ccccc2)c2ccccc2n1	88.3% (active)
Cc1ccc(S(=O)(=O)N2CCN(C(=O)c3cc(-c4ccccc4)[nH]n3)CC2)cc1	69.8%
CS(=O)(=O)c1ccccc1C(=O)N(Cc1ccccc1)c1ccccc1	5.09%
O=C(Nc1nc(-c2ccccn2)cs1)c1cncn1-c1ccccc1	21.4%

Same assay, conditions: 20 µM; gametocyte preincubation time 24 h; readout time post-feed 8 days

SMILES	percentage of barcode signal found in uninfected mosquitoes
CCn1ncc2c(NC3CCOCC3)c(CNC(=O)c3ccnn3C)c(C)nc21	91.2% (active)
Cc1cc(Cl)c(S(=O)(=O)N2CCCC2)cc1OCC(=O)NC1CCCCC1	1.74%
FC(F)(F)c1ccc(N(c2cccnc2)C2CCN(c3ccc(C(F)(F)F)cn3)CC2)cc1	27.4%
CC(C)(C)n1nc(Cc2cccc3ccccc23)c2c(N)ncnc21	0.0299%
COc1cccc(-n2nnnc2S(C)(=O)=O)c1	70.1%
COc1cccc(-c2cc3c(Nc4cccnc4)nccc3[nH]2)c1	29%
COc1ccc2nc(C)cc(OCC(=O)Nc3ccccc3OC)c2c1	5.42%
Cc1nn(C(=O)Nc2cccc(C(F)(F)F)c2)c(C)c1Sc1ncccn1	2.49%
CC1=Nc2ccc(Cl)cc2C(c2ccccc2)N1CCNC(=O)CN(C)C (stereo not drawn)	71.2%
Cc1cc(C)n(-c2ccc(NC(=O)C3CCN(Cc4cnc(C)s4)CC3)cc2)n1	1.19%
c1ccc(Oc2ccc(-c3cncc(-c4ccc5[nH]ccc5c4)n3)cc2)cc1	29%
Cc1cnc(N2CCN[C@@H](Cc3ccccc3)C2)nc1Oc1ccc(-n2ccnc2)cc1	87% (active)
c1ccc(Oc2ccc(-c3cc(N4CCNCC4)[nH]n3)cc2)cc1	27.2%
CC(C)=CCC/C(C)=C\CNCCNC1C2CC3CC(C2)CC1C3 (stereo not drawn)	81.8% (active)
Clc1ccc(Cl)c(CO[C@H]2CCCC[C@@H]2n2ccnc2)c1	19.9%
Cc1cc(C)nc(-n2nc(C)cc2Nc2ccccc2)n1	80.5% (active)
O=C(NCc1cc(Cl)cc(Cl)c1)c1c(C(F)(F)F)nc2ccccn12	20%
COc1cc(OC)cc(C(=O)NCC2Cc3cc(Cl)cc(-c4ccncc4)c3O2)c1 (stereo not drawn)	1.01%
O=C(Nc1cccc(Cl)c1)c1cnc(N2CCN(c3ccncc3)CC2)c(Cl)c1	56%
Nc1nc2ccc(-c3cncc(Oc4ccc(F)cc4)c3)cc2[nH]1	99.4% (active)
